A selection: hits, their analogues and other compounds. The true share with any hit is near 19%.
KB-V1 MDR tox – KB-V1 MDR subline cytotoxicity; KB-V1 MDR cells viability, CellTiter-Glo, 72 h; Potency, µM (highest dose often 46.1 µM), hits mostly cytotoxic; AID 1347076; 3.4% of 400,000 active; also: nearly all actives have a fitted effect of over 60% in size
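Readout: CellTiter-Glo luminescence, 10 min after addition. Cells: KB-V1 MDR subline, 72 h at 37 degrees C with compound. Analysis: corrected, normalized data fitted to concentration-effect curves.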
HT1080NT lethal – kills 2HG-producing HT-1080-NT fibrosarcoma cells. HT-1080-NT fibrosarcoma viability, CellTiter-Glo ATP luminescence, 48 h. Potency, µM (highest dose often 46.1 µM), for the others: top-dose activity, negative = less viability, actives largely listed as cytotoxic. 1.6% of 360,000 active. AID 686970;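 also: NT is the 2HG producing partner of a matched IDH1 knockdown line; 0% = DMSO-treated cells and -100% = media-only wells without cells; nearly all actives have a fitted effect of over 55% in size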
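Luminescent CellTiter-Glo readout after 48 hours of compound exposure at 37 degrees C defined viability of HT-1080-NT cells. Activity was normalized to DMSO wells and cell-free media wells; concentration-response curves were fitted and assigned curve classes.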
TDP1 cell noCPT – qHTS for Inhibitors of human tyrosyl-DNA phosphodiesterase 1 (TDP1): qHTS in cells in absence of CPT. Potency, µM (titrated, usually from 46.2 µM), for inactives: top-dose activity change, negative = growth inhibition, usual class: inhibitors. 15% of 420,000 active. DT40 Tdp1-/- hTDP1 cells, no CPT, ATP luminescence, 48 h; also: nearly all actives have a fitted effect of over 55% in size
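Stably hTDP1-transfected Tdp1-null chicken DT40 cells were treated with library compounds minus camptothecin and grown for at least 48 hr at 37 °C, after which cellular ATP was quantified by luminescence.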
KB-3-1 tox – kills parental KB-3-1 adenocarcinoma cells; KB-3-1 viability, CellTiter-Glo ATP luminescence, 72 h; Potency, µM (titrated, usually from 46.1 µM), usual class: cytotoxic; 1.4% of 400,000 active; also: nearly all actives have a fitted effect of over 60% in size
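Cells are dispensed, compounds pinned in, plates held at 37 °C for 72 h, then CellTiter-Glo is added and luminescence read after 10 minutes. Cell line: parental KB-3-1 in phenol-red-free DMEM, 10% FBS.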
DT40 TDP1 CPT – growth inhibition of DT40 Tdp1-/-;hTDP1 cells with camptothecin (screen for TDP1 inhibitors); chicken DT40 Tdp1-/-;hTDP1 cells + 20 nM CPT, ATP luminescence, 48 h; 12% of 420,000 active; Potency, µM (titrated, usually from 46.2 µM), inactives show top-dose activity change, negative = growth inhibition, most hits filed as inhibitors; also: nearly all actives have a fitted effect of over 55% in size
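Chicken DT40 Tdp1-/- cells complemented with human TDP1, 400 cells/well, exposed to compounds plus 20 nM camptothecin for at least 48 h at 37 C; viability read as ATP content by CellTiter-Glo luminescence.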
HT1080 IDH1KD tx – kills HT-1080 cells with IDH1 knockdown | HT-1080 IDH1 knockdown viability, ATP luminescence, 48 h | Potency, µM (top dose mostly 46.1 µM), inactives show top-dose activity, negative = toxicity, actives largely listed as cytotoxic | 2% of 360,000 active;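 also: 0% = DMSO wells and -100% = cell-free medium wells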
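% activity derives from luminescence (CellTiter-Glo), normalised to DMSO and no-cell wells. HT-1080-IDH1KD cells, 750/well, had 48 h compound exposure at 37 °C.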
Active calls of the source: *; i = inactive; u = inconclusive; x = no result given. Calls follow the shape of the dose curve; as a rule, active = well fitted curve in the direction sought with a large enough effect; inconclusive = small, poorly fitted or top-dose-only effect, or another doubt; inactive = no such curve, though single readings can be large; an effect the other way counts as inactive or inconclusive. Unless noted, % is scaled to controls: 0 for no effect and ±100 for the full control effect; potency is read from the fitted curve at half-maximal effect.

SMILES | KB-V1 MDR tox | HT1080NT lethal | TDP1 cell noCPT | KB-3-1 tox | DT40 TDP1 CPT | HT1080 IDH1KD tx
O=C(NCC1CCCN(Cc2cccc(OCCO)c2)C1)c1ccc(F)cc1 (stereo not drawn) | i | 14% | -2% | i | 8% | 0%
CCOC(=O)c1c(C)nc2ccccc2c1-c1ccccc1 | u | -3% | 18µM* | i | u | -16%
Cc1onc(NC(=O)NC(=O)c2c(Cl)cccc2Cl)c1Br | i | 14% | 0% | i | -1% | 30%
Clc1ccc(N2O[C@H]3C=C[C@@H]2C3)nc1 | i | 1% | u | i | 21µM* | -6%
CC(=O)SC(C[N+](=O)[O-])c1cn(C(C)=O)c2ccccc12 (stereo not drawn) | u | -2% | 2.9µM* | u | 4.6µM* | u
CCOC(=O)[C@H]1[C@H]2COc3cc(OC)ccc3[C@@H]2N2C(=O)c3c(C)cc(C)cc3NC(=O)[C@@]12C | i | -4% | u | i | u | 0%
CCN(CC)CCNC(=O)c1ccc(NC(=O)c2ccc(S(=O)(=O)N3CCCCCC3)cc2)cc1 | u | -7% | u | u | u | -3%
O=C(CCC1CCCCC1)NCCN1C2=NC[C@H](Cc3ccc(O)cc3)N2C[C@H]1Cc1ccc(O)cc1 | u | 2% | u | i | u | 7%
NS(=O)(=O)c1ccc(N=Nc2nc3[nH]cnc(=S)c3[nH]2)cc1 | 1.2µM* | x | 6.3µM* | 1.2µM* | 5µM* | x
COc1cccc(C(=O)CC(=O)C(=O)Nc2cc(OC)ccc2OC)c1 | i | 4% | 23µM* | i | 18µM* | 9%
CCc1ccc(OCC(=O)Nc2ncn[nH]2)c(Br)c1 | i | x | 0% | i | -7% | x
Cc1[nH]c2nc3ccccc3n2c(=O)c1CCC(C)C | i | 3% | 5% | i | 7% | 2%
CCN(C(=O)c1cccc(Br)c1)c1ccccc1 | i | -7% | -25% | i | 0% | -2%
CCCCC[C@@H](C)N1C[C@@H](COCc2ccccc2)Oc2cc(N3CCC[C@H]3COC)ccc2S1(=O)=O | i | -18% | 18µM* | i | u | -14%
Cc1ccc(C(=O)N2CCCCC2CCN2CCCCC2)cc1 (stereo not drawn) | x | x | -3% | x | 5% | x
CCOc1ccc(-c2cc(C(=O)N3CCN(c4cccc(C)c4)C(C)C3)c3ccccc3n2)cc1 (stereo not drawn) | i | x | 7.3µM* | u | 16µM* | x
CN(C)c1ccc(NC(=O)CSc2nc3ccccc3c(=O)n2C2CCCCC2)cc1 | i | -1% | 18µM* | i | u | 0%
COc1ccccc1N(C)S(=O)(=O)c1ccc(C(=O)Nc2nccs2)cc1 | i | -8% | 6.5µM* | i | u | -8%
COc1ccccc1N1CCN(CCN(C(=O)C2CCCCC2)c2ccccn2)CC1 | i | 13% | 23µM* | i | u | -4%
N#CC(c1ccccc1)c1ccc([N+](=O)[O-])cc1 (stereo not drawn) | i | -1% | u | 21µM* | u | 6%
Nc1nc2c(ncn2[C@@H]2O[C@H](CNC(=O)[C@H](N)Cc3ccccc3)[C@@H](O)[C@H]2O)c(=O)[nH]1 | i | 7% | -1% | i | -9% | 11%
CC(C)(CN1CCN(Cc2ccccc2)CC1)NS(=O)(=O)c1ccc(Cl)cc1 | u | u | 18µM* | i | 16µM* | 3%
Cn1/c(=N/NC(=O)c2ccccc2Br)sc2ccccc21 | i | 19% | -11% | u | 19% | 6%
Cc1cc(C(=O)Nc2nc3c(s2)CCCC3)no1 | 16µM* | 0% | 4% | i | -4% | 11%
Cc1ccc(-c2noc(CSc3nnc(Cc4ccccc4)n3-c3ccc(Cl)cc3)n2)cc1 | 18µM* | u | -30% | u | -15% | u
SMILES | KB-V1 MDR tox | HT1080NT lethal | TDP1 cell noCPT | KB-3-1 tox | DT40 TDP1 CPT | HT1080 IDH1KD tx
O=C1CC(SC(=NCc2ccc3c(c2)OCO3)Nc2ccccc2)C(=O)N1c1ccccc1 (stereo not drawn) | i | -1% | u | i | u | -9%
CCCCn1c(SCC(=O)NCc2ccc(OC)c(C(=O)O)c2)nc2cc(S(N)(=O)=O)ccc21 | i | 18% | -22% | i | 0% | 11%
O=C(CC12CC3CC(CC(C3)C1)C2)NCC(=O)OCc1cc(=O)oc2ccc3ccccc3c12 | i | -11% | 18µM* | i | u | -9%
COCCn1c(=O)c(-c2ccc(Cl)cc2)nc2cnc(N3CCNCC3)nc21 | x | x | 12µM* | x | 6.5µM* | x
COc1ccc(NC(=O)N(C)C[C@@H]2OCc3cnnn3CCCC(=O)N([C@H](C)CO)C[C@@H]2C)cc1 | i | 14% | -3% | u | -9% | -15%
COc1ccc(C(C)(O)c2nc(-c3cccc(O)c3)cs2)cc1 (stereo not drawn) | i | u | 23µM* | u | 18µM* | 8.2µM*
CN1CCN(Cc2ccc(Sc3ccc(Cl)cc3)c([N+](=O)[O-])c2)CC1 | u | -28% | 15µM* | u | u | u
CCN1C(=O)c2ccccc2Sc2ccc(NC(=O)N3CCN(c4cc(C)ccc4C)CC3)cc21 | x | x | 4.1µM* | x | 5.8µM* | x
CCc1ccc(OCC(=O)N2CCN(c3ccccc3F)CC2)cc1 | i | 8% | -3% | i | -22% | 1%
Cc1nc2ccccn2c1C(=O)NC1CCCc2ccccc21 (stereo not drawn) | u | -2% | 7.3µM* | u | 7.3µM* | -8%
COc1ccc(/C=N/NC(=O)c2ccncc2)cc1COc1ccc(NC(C)=O)cc1 | i | -1% | 8.2µM* | i | 5.8µM* | u
Cc1ccc(C(=O)NNC(=O)COC(=O)COc2ccccc2C#N)cc1 | i | 11% | -9% | i | 2% | 6%
O=C(COC(=O)c1ccc(N2CCOCC2)c([N+](=O)[O-])c1)Nc1ccc2c(c1)OCO2 | 8.2µM* | u | u | u | -17% | 26%
CC(=O)Nc1ccc(S(=O)(=O)N2CCC(C(N)=O)(N3CCCCC3)CC2)cc1 | i | -1% | -2% | i | -2% | -6%
CCOC(=O)Nc1cccc(OCC(=O)Nc2ccc3c(c2)CCC3)c1 | i | 1% | 23µM* | i | u | 0%
CCO/C(C)=N/Oc1cc(OC)cc(OC)c1 | i | 22% | -9% | i | -16% | 11%
CC#CCN(CC#CC)S(=O)(=O)c1ccc(S(=O)(=O)N2CCOCC2)cc1 | u | -7% | 16µM* | i | u | 3%

Compound activity from PubChem.
